Where “and” joins values, the source holds several entries; their conditions need not be identical. Equal entries are not always repeated. Inconclusive results are not listed. Entries that show only a call come without a potency. Calls of active or inactive are those of the source. Unless noted, calls follow the shape of the dose curve; as a rule, active = well fitted curve in the direction sought with a large enough effect; inconclusive = small, poorly fitted or top-dose-only effect, or another doubt; inactive = no such curve, though single readings can be large; an effect the other way counts as inactive or inconclusive.
What was measured:
[1] = target: Cytochrome P450 2C9 (Homo sapiens) (UniProt P11712); test: Cytochrome P450 family 2 subfamily C member 9 (CYP2C9) small molecule antagonists: luciferase biochemical (cell-free) qHTS assay (AID 1645842; active = well fitted curve in the direction sought with a large enough effect in the repeat runs; an effect the other way counts as inactive or inconclusive; also: nearly all actives have a fitted effect of over 55% in size; also: potency is read from the fitted curve at half-maximal effect)
Procedure, shortened: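 Luminescence, after 20 min with luciferin detection reagent, reflected CYP2C9 turnover during a 1 h NADPH-driven reaction at 37C. Enzyme-substrate mix contained 0.4% bovine serum albumin and was preincubated with compound 10 min at room temperature.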

Papain (Carica papaya) = Papain (Carica papaya) (UniProt P00784); test: Primary qHTS assay for inhibitors of the protease papain (AID 1645873);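 also: papain turnover of Z-FR-AMC read as the AMC fluorescence gain over 10 min; series mostly up to about 50 µM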
[2] = Primary qHTS for inhibitors of nuclear receptor binding SET domain protein 2 (NSD2) in an isogenic RCH-ACV NSD2 p.E1099K mutant (9B) (AID 1645876); also: nearly all actives have a fitted effect of over 70% in size; also: potency is read from the fitted curve at half-maximal effect
[3] = Primary qHTS for inhibitors of nuclear receptor binding SET domain protein 2 (NSD2) in an RCH-ACV wild type WT cells (2C) (AID 1645877); also: nearly all actives have a fitted effect of over 70% in size; also: potency is read from the fitted curve at half-maximal effect

Cytochrome P450 2C9 (Homo sapiens), sequence (P11712 whole entry, looked up): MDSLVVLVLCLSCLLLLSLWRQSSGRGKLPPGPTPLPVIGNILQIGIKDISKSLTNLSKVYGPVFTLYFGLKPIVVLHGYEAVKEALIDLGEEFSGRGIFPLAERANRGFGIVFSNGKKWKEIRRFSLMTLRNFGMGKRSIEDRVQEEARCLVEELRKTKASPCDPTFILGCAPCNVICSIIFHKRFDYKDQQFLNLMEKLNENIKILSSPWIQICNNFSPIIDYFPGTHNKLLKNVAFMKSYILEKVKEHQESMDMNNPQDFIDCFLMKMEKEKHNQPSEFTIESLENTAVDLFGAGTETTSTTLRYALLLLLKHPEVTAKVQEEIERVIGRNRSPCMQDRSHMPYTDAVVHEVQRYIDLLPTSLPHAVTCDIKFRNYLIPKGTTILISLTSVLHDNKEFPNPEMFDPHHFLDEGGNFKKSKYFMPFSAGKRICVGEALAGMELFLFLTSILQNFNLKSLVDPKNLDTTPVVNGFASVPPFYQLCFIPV
Papain (Carica papaya), sequence (P00784 whole entry, looked up, the tested form may be a part): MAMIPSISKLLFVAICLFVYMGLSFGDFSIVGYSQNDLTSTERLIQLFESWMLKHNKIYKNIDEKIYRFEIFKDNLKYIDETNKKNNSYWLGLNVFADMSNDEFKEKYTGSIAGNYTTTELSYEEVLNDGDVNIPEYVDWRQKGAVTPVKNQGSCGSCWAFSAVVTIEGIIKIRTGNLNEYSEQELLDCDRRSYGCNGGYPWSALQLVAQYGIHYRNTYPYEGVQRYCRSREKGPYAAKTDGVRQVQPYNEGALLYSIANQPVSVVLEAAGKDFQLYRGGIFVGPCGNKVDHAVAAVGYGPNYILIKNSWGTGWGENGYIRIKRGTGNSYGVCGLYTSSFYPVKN

Compound | Potency [1] | outcome (Papain (Carica papaya)) | Potency [2] | Potency [3]
COc1ccc(C2CC(c3ccccc3)=NN2c2ccc(S(N)(=O)=O)cc2)cc1 (stereo not given) | 6.74 µM (active) |  |  | 
C[C@H](NC(=O)c1sccc1OCc1ccc(Cl)cc1)c1ccccc1 | 0.952 µM (active) |  |  | 
O=C1Nc2ccc(Cl)cc2C(C#CC2CC2)(C(F)(F)F)O1 (stereo not given) | 12 µM (active) |  |  | 
CC1=C(/C=C/C(C)=C/C=C/C(C)=C/C(=O)Nc2ccc(O)cc2)C(C)(C)CCC1 | 2.75 µM (active) | inactive | 1.88 µM (active) and 2.95 µM (active) | 1.88 µM (active) and 2.95 µM (active)
CN1C[C@H]2c3ccccc3Oc3ccc(Cl)cc3[C@@H]2C1 | inactive |  |  | 
CC(=O)CCCCn1c(=O)c2c(ncn2C)n(C)c1=O | inactive | inactive | inactive | 
CN(C)CCC(c1ccccc1)c1ccccn1 (stereo not given) | inactive | inactive | inactive | inactive
NCCS | inactive | inactive | inactive | inactive
CN(C)c1cc(NC(=O)CNC(C)(C)C)c(O)c2c1C[C@@H]1C[C@H]3[C@H](N(C)C)C(=O)C(C(N)=O)=C(O)[C@@]3(O)C(=O)C1=C2O | inactive |  |  | 
O=C(Nc1cccc(Br)c1)c1cccc(S(=O)(=O)N2CCCCCC2)c1 | 6.01 µM (active) |  |  | 
Cc1cccc(C)c1OCC(C)N (stereo not given) | inactive | inactive | inactive | 
NC(N)=Nc1nc(CSCC/C(N)=N/S(N)(=O)=O)cs1 | inactive | inactive | inactive | inactive
CCN(CC)CCOC(=O)c1ccc(N)cc1 | inactive | inactive | inactive | 
CCCCC1C(=O)N(c2ccccc2)N(c2ccccc2)C1=O | 8.71 µM (active) | inactive | inactive | inactive

Source: PubChem BioAssay (NCATS)
